# Measurements: PubChem BioAssay AID504840 (Johns Hopkins Ion Channel Center, 2011)
# Hit rate of the full screen: of about 1,500 compounds, about 890 (59%) were called active.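 Rule for the calls: active = inhibition of the choline-evoked signal at any tested dose together with a fitted dose-response curve; inactive = no inhibition at any dose or no curve.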 The set was probably picked from earlier hits. Not all results are given here. Entries with a potency or affinity are not part of this list.
# Target: High affinity choline transporter 1 (Homo sapiens) (UniProt Q9GZV3)
# Test: human choline transporter blockers, potency – cell-based, 5-point CRC, membrane potential dye, dose response (AID 504840)
# Conditions: HEK293-CHT, choline-induced depolarization, CHT with LV-to-AA double alanine mutation; series mostly up to 37 µM
# High affinity choline transporter 1 (Homo sapiens), sequence (Q9GZV3 whole entry, looked up): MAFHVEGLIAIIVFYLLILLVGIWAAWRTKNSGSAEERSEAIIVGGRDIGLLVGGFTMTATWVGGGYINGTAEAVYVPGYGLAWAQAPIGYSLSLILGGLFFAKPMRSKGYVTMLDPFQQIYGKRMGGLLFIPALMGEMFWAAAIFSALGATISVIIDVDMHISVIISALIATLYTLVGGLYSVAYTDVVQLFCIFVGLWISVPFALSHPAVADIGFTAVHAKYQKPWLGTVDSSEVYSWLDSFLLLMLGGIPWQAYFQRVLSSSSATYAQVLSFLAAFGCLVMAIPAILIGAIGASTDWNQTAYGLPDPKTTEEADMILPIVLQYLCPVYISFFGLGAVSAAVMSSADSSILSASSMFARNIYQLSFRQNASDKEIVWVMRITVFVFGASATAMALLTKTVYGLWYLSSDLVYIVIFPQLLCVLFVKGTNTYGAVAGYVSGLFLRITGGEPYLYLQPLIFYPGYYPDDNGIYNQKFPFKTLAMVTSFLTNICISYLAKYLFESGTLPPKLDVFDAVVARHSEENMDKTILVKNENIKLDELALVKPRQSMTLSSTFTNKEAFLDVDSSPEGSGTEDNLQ
row,SMILES,outcome
1,OCC1OC(n2cnc3c(NC4CCCCC4)ncnc32)C(O)C1O (stereo unspecified),inactive
2,CC(=O)c1ccc(Nc2nc(NCCO)nc(OC(C(F)(F)F)C(F)(F)F)n2)cc1,inactive
3,CC1CCN(CCCNC(=O)CN2C(=O)CSc3ccc(S(=O)(=O)N4CCCCC4)cc32)CC1,inactive
4,CCCCN(C)CCNC(=O)CN1C(=O)CSc2ccc(S(=O)(=O)N3CCCC3)cc21,inactive
5,Cc1ccc(-c2csc3ncnc(N4CCN(C)CC4)c23)cc1C,inactive
6,Cc1ccc(-c2csc3ncnc(-n4cnc5ccccc54)c23)cc1,inactive
7,Cc1ccc(-c2csc3ncnc(-n4nnc5ccccc54)c23)cc1,inactive
8,O=C(O)CCN1C(=O)CC(N2C(=O)/C(=C/c3ccc(Cl)cc3)SC2=S)C1=O (stereo unspecified),inactive
9,COc1ccc(-c2csc3ncnc(NCCCO)c23)cc1,inactive
10,CCCNC(=O)N1CCCC(C(=O)c2cccc(Cl)c2)C1 (stereo unspecified),inactive
11,CCOC(=O)Cc1csc(N/C(=N/S(=O)(=O)c2ccc(F)cc2F)c2ccccc2)n1,inactive
12,Cc1cc(O)ccc1NS(=O)(=O)c1ccc2c3c(cccc13)C(=O)N2,inactive
13,CC1Cc2ccccc2N1C(=O)COC(=O)c1ccc(O)cc1 (stereo unspecified),inactive
14,CC[C@H](CO)Nc1nc(Nc2cccc(Cl)c2)c2ncn(C(C)C)c2n1,inactive
15,COc1cc2c(cc1OC)/C(=C/C(=O)c1ccccc1F)NCC2,inactive
16,CCCCCn1c(=O)c(F)cn(Cc2ccc(OC)c([N+](=O)[O-])c2)c1=O,inactive

row,SMILES,outcome
1,Cn1c(-c2ccccc2)cnc1SCc1nc2ccccc2c(=O)[nH]1,inactive
2,N#Cc1ccccc1COC(=O)c1cccnc1N,inactive
3,CC1=C(C(=O)NC(C)C)C2(CCC(C)CC2)OC1=O (stereo unspecified),inactive
4,COc1ccc(/C=C2/SC(=S)N(NS(=O)(=O)c3ccccc3)C2=O)cc1,inactive
5,O=C1/C(=C/c2ccc(F)cc2)SC(=S)N1NS(=O)(=O)c1ccccc1,inactive
6,CCOc1ccc(/C=C2\SC(=S)N(NS(=O)(=O)c3ccc(C)cc3)C2=O)cc1OC,inactive
7,COc1cc(C=O)ccc1OCCOCCOc1ccccc1Cl,inactive
8,Cc1ccc(C(=O)Nc2cccc(C(F)(F)F)c2)cc1NC(=O)c1csc(-c2ccncc2)n1,inactive
9,CCOc1ncccc1C(=O)NCC1COc2ccccc2O1 (stereo unspecified),inactive
10,Cc1ccc(NC(=O)COC(=O)CN2C(=O)COc3ccccc32)cc1,inactive
11,CC1(C)CC2CC(C)(CN2C(=O)CCCN2C(=O)c3ccccc3C2=O)C1 (stereo unspecified),inactive
12,Cc1ccc2nc(-c3ccccc3)cc(C(=O)NCCCn3ccnc3)c2c1,inactive
13,O=C(O)c1ccc(N/N=C/c2cn(-c3ccccc3)nc2-c2cccs2)cc1,inactive
14,Cc1c(CCC(=O)NCCCn2ccnc2)c(=O)oc2c(C)c3occ(C(C)(C)C)c3cc12,inactive
15,CCOc1cccc(-c2nn(-c3ccccc3)cc2/C=C(/C#N)C(=O)NCCCn2ccnc2)c1,inactive
